High-throughput results: PubChem, several laboratories
aSyn 5UTR inh: 5' untranslated region of α-synuclein, MLPCN primary screen; inhibition, % (tested at 7.5 µM); AID 1813; actives 0.82% (n = 300,000); alpha-synuclein 5'UTR reporter, inhibitor activity; in the data active = inhibition above about 60%;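 note: H4 neuroglioblastoma cells stably carrying SNCA 5'UTR luciferase fusion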
KLF5 inh: suppresses KLF5 promoter-driven expression; actives 0.23% (n = 290,000); inhibition, % at 5 µM; DLD-1 KLF5 promoter-luciferase reporter, luminescence;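 active = inhibition above a per-plate limit of that plate's mean compound inhibition plus 3 SD, cut at about 60% in these data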;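 note: higher means less KLF5 promoter-driven luciferase light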
APP transl inh: APP translation inhibition | actives 0.82% (n = 190,000) | inhibition, % at 2 µM | SH-SY5Y APP 5'UTR-luciferase reporter, luminescence;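 active = inhibition above a set limit, derived from the sample mean plus 3 SD, cut at about 45% in these data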
Ba/F3 V617F tox: loss of viability in JAK2V617F-driven Ba/F3 cells. Ba/F3 EpoR-JAK2V617F viability, ATP luminescence. inhibition, % at 5.6 µM. actives 1.1% (n = 220,000);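 active = inhibition above the campaign mean plus 3 SD over all tested compounds, cut at about 24% in these data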;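 note: cytokine-independent growth of Ba/F3 cells driven by EpoR plus mutant JAK2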
IEC-6 cytotox: IEC-6 cytotoxicity, counter-screen for KLF5 inhibitors. luminescence viability. inhibition, % at 5 µM. actives 0.78% (n = 290,000). AID 1825; in the data active = inhibition above about 22%
BaF3 tox: parental Ba/F3 viability inhibition as JAK2V617F counter-screen; CellTiter-Glo ATP luminescence; inhibition, % at 5.6 µM; actives 1.1% (n = 220,000);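 active = inhibition above a per-campaign cutoff, the mean inhibition of all tested compounds plus 3 SD, cut at about 27% in these data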
Each line names hits and unclear results; the compound was inactive in the other large screens. Only some compounds are listed: those with a hit (about 2.2% of all), similar ones and a draw of the others.

O=C(NNC1=C(C(=O)C(F)(F)F)CCC1)c1ccccc1O	none
Cc1ccc(C)c(-n2c(SCC(=O)Nc3nonc3C)nnc2-c2ccoc2C)c1	none
Cc1nc2[nH]c(=S)[nH]c2cc1Br	none
CCCC1=[N+](CC(=O)c2ccc(C)cc2)CCn2cccc21	none
COc1cccc(-c2cn3nc4c(nc3n2)CCCC4)c1	aSyn 5UTR inh 104
Cc1cccc(Oc2ccc(NC(=O)c3ccccc3C(=O)O)cc2)c1C	none
Cc1ccc(C(=O)NC2CCN(CC(=O)Nc3c(C)cc(C)cc3C)CC2)cc1	none (no result: APP transl inh, Ba/F3 V617F tox, BaF3 tox)
O=C(C[n+]1cc(-c2ccccc2)n2c1CCC2)N1c2ccccc2Sc2ccccc21	none
CNc1ccc(/C=C2\COc3ccccc3C2=O)cc1[N+](=O)[O-]	none
COc1ccc(NC(=O)C(=O)NCCC2=CCCCC2)c(OC)c1	none
Clc1ccc(-c2cn3nc4c(nc3n2)CCCC4)cc1	aSyn 5UTR inh 88
Cn1c(=O)c2c(nc(N/N=C/c3ccco3)n2C)n(C)c1=O	none
Cc1onc(-c2ccccc2)c1C(=O)NC(=S)NNC(=O)c1ccccc1O	aSyn 5UTR inh 62.6, Ba/F3 V617F tox 101.1, BaF3 tox 83.5
Cc1cc(Cl)c2oc(C(=O)N3CCN(c4ccncc4)CC3)c(C)c2c1	aSyn 5UTR inh 90 (no result: APP transl inh, Ba/F3 V617F tox, BaF3 tox)
CCc1cccc(CC)c1-n1c(-c2cccnc2)n[nH]c1=S	none
O=c1c(Cl)c(Cl)cnn1Cc1ccccc1Cl	APP transl inh 92
CC(C)n1c(/C=C/[C@@H](O)C[C@@H](O)CC(=O)O)c(-c2ccc(F)cc2)c2ccccc21	aSyn 5UTR inh 64 (no result: APP transl inh, Ba/F3 V617F tox, BaF3 tox)
Nc1ccccc1C#Cc1ccccc1	BaF3 tox 35.3
O=C(/C=C/c1ccc(-c2ccccc2[N+](=O)[O-])o1)c1ccccc1	none
COC(=O)c1ccc(N2CCOCC2)c(F)c1	none
Nc1ccc(C#Cc2ccccc2)cc1	none
Cn1cnnc1SCC(=O)NCc1ccccc1	none
CCN1/C(=C/c2ccc3cc(C)ccc3[n+]2CC)Sc2ccc3sccc3c21	aSyn 5UTR inh 131 (no result: KLF5 inh, APP transl inh, Ba/F3 V617F tox, IEC-6 cytotox, BaF3 tox)
O=C(NCCN1CCOCC1)c1cc(Cl)ccc1Cl	none (no result: APP transl inh, Ba/F3 V617F tox, BaF3 tox)
Cc1ccccc1N=C/C=C1\N(C)c2ccccc2C1(C)C	BaF3 tox 48
COc1ccc(OCc2cccc(C(=O)NN)c2)cc1	aSyn 5UTR inh 67.4
CCOC(=O)N1CCN(S(=O)(=O)c2ccc(C(=O)NNc3nc4c(C)cccc4s3)cc2)CC1	none
CC(=NCCc1c(C)[nH]c2ccc(C)cc12)C1=C(O)CC(c2ccccc2)CC1=O (configuration not stated)	APP transl inh 87.5
COc1cccc(NC(=O)NNC(=O)COc2ccc3ccccc3c2)c1	none (no result: APP transl inh, Ba/F3 V617F tox, BaF3 tox)
CCCN(CCC)S(=O)(=O)c1ccc(C(=O)Nc2nnc(-c3cccc(OC)c3)o2)cc1	aSyn 5UTR inh 70
COc1cc(OC)cc(-c2cc3nc(C)c(CCC(=O)O)c(C)n3n2)c1	APP transl inh 77.8 (no result: aSyn 5UTR inh)
Cc1ccc(C2=NCCNC2=O)c(C)c1	none
C/C(=N\Nc1ncc(Cl)cc1Cl)c1ccccn1	aSyn 5UTR inh 100.5, APP transl inh 70.2
COc1ccc(N(Cc2cc3ccccc3[nH]c2=O)S(=O)(=O)c2ccc(OC)cc2)cc1	none (no result: APP transl inh, Ba/F3 V617F tox, BaF3 tox)
Clc1ccc(OCCOCCN2CCc3ccccc3C2)c(Cl)c1	none
CN(C)CCCNC(=O)/C(=C\c1ccc(-c2ccc(Br)cc2)o1)NC(=O)c1ccccc1	none
CCn1nc(NC(=O)C(C)(C)C)c2cc3cccc(C)c3nc21	none (no result: APP transl inh, Ba/F3 V617F tox, BaF3 tox)
C/C(=N\NC(=O)c1cc2ccccc2cc1O)c1ccccn1	aSyn 5UTR inh 87.9 (no result: APP transl inh, Ba/F3 V617F tox, BaF3 tox)
O=C1CC(c2cc(Br)ccc2F)c2cc3c(cc2N1)CCC3 (configuration not stated)	aSyn 5UTR inh 65
CN1/C(=C\C=[N+](C)c2ccccc2)C(C)(C)c2ccccc21	Ba/F3 V617F tox 75, BaF3 tox 66
CC(CNC(=O)CCn1c(=O)c2cccn2c2ccc(F)cc21)c1ccccc1 (configuration not stated)	none (no result: APP transl inh, Ba/F3 V617F tox, BaF3 tox)
O=C(NCc1ccco1)c1ccc(Cn2c(=O)c3ccccc3n(Cc3cccc(Cl)c3)c2=O)cc1	aSyn 5UTR inh 64
Cn1cc(C(=O)N/N=C/C(Br)=C/c2ccccc2)ccc1=O	APP transl inh 84.7
O=C(Cn1ncc(Cl)c(Cl)c1=O)N1CCN(Cc2ccccc2)CC1	APP transl inh 90
CC(=O)c1ccc(OCCCC(=O)N2CCN(S(=O)(=O)c3cccs3)CC2)cc1	none
Cc1cc(C(=O)NN=C2C3CC4CC(C3)CC2C4)c2ccccc2n1	APP transl inh 76.2
O=C(CCc1ccccc1)NC(c1cccs1)c1cc(Cl)c2cccnc2c1O (configuration not stated)	aSyn 5UTR inh 88, APP transl inh 68
CCCNC(=O)c1ccc2c(=O)c(O)c(-c3cccc(Br)c3)[nH]c2c1	aSyn 5UTR inh 84 (no result: KLF5 inh, APP transl inh, Ba/F3 V617F tox, IEC-6 cytotox, BaF3 tox)
Cc1cc(C)nc(SCc2ccc(C(=O)N/N=C/c3cccc(O)c3O)cc2)n1	aSyn 5UTR inh 70.1, APP transl inh 61.9
CCCC(=O)Nc1sc2c(c1C#N)CCCCC2	none
CCNC(=S)N=Nc1c(O)[nH]c2ccc(C(C)C)cc12	aSyn 5UTR inh 63.2
COc1cc(NC(=S)NC(=O)CCc2ccccc2)cc(OC)c1	none (no result: APP transl inh, Ba/F3 V617F tox, BaF3 tox)
CCOC(=O)C1=C(C)N(C2CCCCC2)C(=O)C1	none
Cc1onc(-c2ccccc2)c1C(=O)NC(=S)NNC(=O)c1ccc(O)cc1	none
O=C(CSc1nc2cc([N+](=O)[O-])ccc2n1-c1ccc(F)cc1)NC1CCS(=O)(=O)C1 (configuration not stated)	none
CNCC(O)Cn1c2c(c3ccccc31)CCCC2 (configuration not stated)	none
O=S(=O)(NCc1ccncc1)c1ccc(Br)s1	Ba/F3 V617F tox 47, BaF3 tox 62
Cc1nn(C)c(C)c1CN(Cc1nc(CCC(C)C)no1)C(C)C	Ba/F3 V617F tox 53.2, BaF3 tox 81.1
CC(C)(C)n1nc(-c2ccc(F)cc2)c2c(N)ncnc21	aSyn 5UTR inh 71
CN1C(=CC=C2C=C(I)C(=O)C(I)=C2)C(C)(C)c2ccccc21	BaF3 tox 33 (no result: aSyn 5UTR inh, APP transl inh)
CCOc1ccc(N2CC(=O)N(c3ccc(OCC)cc3)CC2=O)cc1	BaF3 tox 93
Cc1ccc2[nH]c3c(N4CCc5ccccc5C4)ncnc3c2c1	Ba/F3 V617F tox 44, BaF3 tox 49
COc1ccc(CNC(C)C2COc3ccccc3O2)c(OC)c1 (configuration not stated)	BaF3 tox 96
CCC(C)NC(=O)NC(=O)N(C1CCCCC1)S(C)(=O)=O (configuration not stated)	none
CCCCCNC1=CC(=O)CC(c2ccccc2)C1 (configuration not stated)	none
O=S(=O)(c1ccc(Cl)cc1)c1snnc1-c1ccccc1	aSyn 5UTR inh 116.1, APP transl inh 95.6, Ba/F3 V617F tox 43.8, BaF3 tox 32.5
N=c1ccn(Cc2ccccc2Cl)cc1	Ba/F3 V617F tox 81.2, BaF3 tox 64.8
